Data on 18 compounds can be found in PubChem BioAssay.

Values without a mark were called inactive. No rule for the calls is given here.

The target in this assay is Pantothenate synthetase (Mycobacterium tuberculosis (strain ATCC 25618 / H37Rv)) (UniProt P9WIL5). As to the kind of experiment: Recombinant Mtb pantothenate synthetase (PanC) inhibitors, coupled enzyme, confirmatory (AID 375).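 Also: 0% = full reaction with vehicle and 100% = no enzyme background.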 The conditions noted are these: coupled enzyme assay; at 10 µM, hits give high values.
Sequence of Pantothenate synthetase (Mycobacterium tuberculosis (strain ATCC 25618 / H37Rv)) (P9WIL5 whole entry, looked up): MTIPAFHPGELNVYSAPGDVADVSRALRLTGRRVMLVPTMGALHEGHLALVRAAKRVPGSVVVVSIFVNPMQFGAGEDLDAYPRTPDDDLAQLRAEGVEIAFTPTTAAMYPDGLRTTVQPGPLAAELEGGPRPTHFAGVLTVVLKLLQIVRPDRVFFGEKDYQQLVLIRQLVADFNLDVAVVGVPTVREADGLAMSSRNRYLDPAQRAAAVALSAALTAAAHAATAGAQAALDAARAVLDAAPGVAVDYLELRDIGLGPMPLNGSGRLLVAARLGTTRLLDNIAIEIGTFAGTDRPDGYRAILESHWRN
As to `CCCOc1ccc([C@@H]2C3CN(C(=O)OCC)CC=C3C(C#N)=C(N)C2(C#N)C#N)cc1OC` (stereo partly drawn), the inhibition (in general, the relative decrease from the control value, in per cent) is 1%.
Take `O=C(Nn1cnnc1)C1Cc2ccccc2CN1S(=O)(=O)c1ccc(F)cc1` (stereo not drawn): the inhibition is 0%.
Under `c1ccc2c(c1)Cn1c-2nc2ccccc21` stands 0%.
The value for `Cc1ccc(O)c(NC(=O)COc2cc(C)ccc2C)c1` was 0%; that for `COc1cc2c(cc1OC)-c1cc(Nc3ccc4c(c3)OCCO4)nc(=O)n1CC2` was 2%.
The value for `O=S1(=O)CCC(N=Cc2cc(Br)ccc2O)C1` (stereo not drawn) was 0%; that for `CCCCc1nccn1CCn1ccnc1CCCC` was 0%.
In the case of `Cc1ccccc1C(OCCN(C)C)c1ccccc1` (stereo not drawn), the inhibition is 0%.
The value for `CCCn1c(C)cc(C(=O)COc2ncnc3sccc23)c1C` was 4%; that for `COc1cccc(C(=O)Nc2ccc(NC(C)=O)cn2)c1` was 0%; that for `CCC1(c2ccccc2)C(=O)NCNC1=O` was 7%.
Under `CCNC(=O)COc1ccc(Br)cc1Cl` stands 4%; under `CCc1nnc2c3cnn(-c4ccccc4)c3ncn12`, 0%; under `Cc1cc(C)n(-c2nc3nonc3nc2-n2nc(C)cc2C)n1`, 0%.
Under `C/C(N)=C(/C#N)C(=O)COC(=O)c1cc(C)n(-c2ccc(F)cc2)c1C` stands 2%; under `O=C1CCCc2c1cc(C(=O)NCc1ccco1)c(=O)n2-c1ccc(Cl)cc1`, 9%.
In the case of `Cc1nc(Nc2nc(=O)c3ccccc3n2C)nc2c(C)cccc12`, the inhibition was 0%.
For `O=C1C2C3C=CC(C3)C2C(=O)N1c1cccc(N2C(=O)C3C4C=CC(C4)C3C2=O)n1` (stereo not drawn), the inhibition is 0%.
